# CYP2C9 act = activators of human CYP2C9. P11712. recombinant CYP2C9, luciferin-H conversion, luminescence; stronger effect = higher value; factor 1 = untreated enzyme, 0 = blocked. activation factor at 5 µM. 96,000 compounds, 1.4% hits;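 active = activation factor of 2 or more for CYP2C9 at a 5 µM dose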;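 also: 0 = sulfaphenazole-blocked wells and 1 = vehicle-only wells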
# Target sequence (P11712 whole entry, looked up): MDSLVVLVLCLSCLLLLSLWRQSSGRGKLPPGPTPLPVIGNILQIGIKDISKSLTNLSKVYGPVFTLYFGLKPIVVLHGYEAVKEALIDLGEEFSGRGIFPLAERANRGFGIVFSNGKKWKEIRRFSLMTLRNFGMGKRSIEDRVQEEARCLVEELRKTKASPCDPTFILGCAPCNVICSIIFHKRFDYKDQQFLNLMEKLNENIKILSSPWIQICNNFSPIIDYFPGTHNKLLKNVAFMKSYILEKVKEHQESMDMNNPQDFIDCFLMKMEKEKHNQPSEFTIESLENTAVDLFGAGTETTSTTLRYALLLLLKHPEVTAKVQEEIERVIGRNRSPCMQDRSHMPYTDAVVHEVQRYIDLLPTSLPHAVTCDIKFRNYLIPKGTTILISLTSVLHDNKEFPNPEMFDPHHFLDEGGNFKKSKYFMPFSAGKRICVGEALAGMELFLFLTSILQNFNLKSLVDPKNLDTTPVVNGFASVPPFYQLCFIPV
# E-sel TNF inh = TNF alpha driven E-selectin expression inhibition; HUVEC TNFa-induced E-selectin immunofluorescence, high content; inhibition, % at 2 µM; 120,000 compounds, 0.71% hits;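 active = inhibition above the batch mean plus 3 SD, and confirmed as a hit on visual image review, cut at about 43% in these data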;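 also: 0% = TNF-stimulated DMSO wells and 100% = unstimulated control wells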
# CYP2C19 inh = inhibitors of human CYP2C19. P33261. CYP2C19 Supersomes, luciferin-H EGE luminescence, 30 min. inhibition, % at 5 µM. 96,000 compounds, 21% hits;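 active = CYP2C19 inhibition above a set limit at 5 µM in the primary screen, cut at about 50% in these data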;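 also: plate controls were negative control wells for no effect and 2.5 mM tranylcypromine positive control for full effect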
# CYP2C9 inh = inhibitors of human CYP2C9; 96,000 compounds, 20% hits; P11712; inhibition, % at 5 µM; CYP2C9 Supersomes, luciferin-H conversion, luminescence;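 active = blocking of liver enzyme CYP2C9 beyond about 50% at 5 µM, limit read from the data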
# CYP2C19 act = cytochrome P450 2C19 (human) activation; recombinant CYP2C19, luciferin-H EGE luminescence; stronger effect = higher value; 0 = fully inhibited enzyme, 1 = untreated enzyme; activation factor at 5 µM; 96,000 tested, under 10 active;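 active = activation factor of at least 2 at 5 µM in the primary screen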;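 also: 0 = wells with 2.5 mM tranylcypromine and 1 = vehicle-only wells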
# F-actin modifier = cytoskeleton assembly modification; HUVEC TNFa F-actin phalloidin imaging, high content; inhibition, % at 2 µM; 91,000 compounds, 0.18% hits;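 active = inhibition above the batch mean plus 3 SD and confirmed as a hit by visual image inspection, cut at about 30% in these data, passing the limit was not always enough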
# * = called active by the depositor; . = no result given. Sampled rows, rich in hits. Any-hit rate of the full collection: about 22%.
SMILES,CYP2C9 act,E-sel TNF inh,CYP2C19 inh,CYP2C9 inh,CYP2C19 act,F-actin modifier
CCn1cc(C(=O)OC)c(=O)c2cc(S(=O)(=O)N(C)C3CCCCC3)ccc21,.,28,.,.,.,.
COc1cccc(NC(=O)c2nc3ncccn3n2)c1,2*,-8,-16,-95,1.2,0
CCOc1cc(C#N)c(NC(=O)c2cccnc2Cl)cc1OCC,0.3,-7,-7,65*,1.1,14
C=CCn1c(SCC(=O)NC(=O)c2cccn2C)nc2ccccc2c1=O,.,13,.,.,.,.
O=C(CCCOc1ccccc1)Nc1nccs1,0.5,9,86*,51*,0.1,-15
Cc1nc(N)sc1-c1csc(N(C)c2ccc(O)cc2)n1,0.5,-45,43,47,0.6,.
C(#Cc1ccc(C#CCN2CCCC2)cc1)CN1CCCC1,1,13,12,-2,0.9,-18
Cn1nnnc1SCc1csc(Nc2ccccc2)n1,3.8*,-34,17,-277,0.8,.
CCOC(=O)NC(NCc1ccccc1Cl)(C(F)(F)F)C(F)(F)F,0.8,-20,58*,21,0.4,8
O=C(O)CCc1ccc(-c2ccccc2)n1NC(=O)c1sc2ccccc2c1Cl,0.8,-4,-11,24,1.1,.
O=C(NCC1COc2ccccc2O1)C1CCCN(S(=O)(=O)c2cccc3cccnc23)C1 (stereo not given),1.9,14,75*,-93,0.2,18
Cc1nn(-c2ccccc2)c2sc(-c3n[nH]c(=S)o3)cc12,0.3,11,-6,66*,1.1,.
CCOC(=O)c1c(C)[nH]c(C(=O)COC(=O)C2CC2C)c1C (stereo not given),0,13,73*,98*,0.3,-7
Cc1nn(CC(O)Cn2c3c(c4ccccc42)CCN(C)C3=O)c(C)c1Br (stereo not given),0.2,26,91*,81*,0.1,-18
COCCn1c(=O)[nH]c2cc(C(=O)N3CCN(c4ccccc4OC)CC3)ccc2c1=O,0.8,11,30,15,0.7,-1
COc1ccc(Cn2c(CCC(=O)Nc3ccc(CC#N)cc3)nc3cccnc32)cc1,0.9,.,4,12,1,8
O=C(NCCOc1cccc(Oc2ccccc2)c1)c1cc(-n2cnnc2)ccc1Cl,0.4,-22,69*,56*,0.3,25
N#Cc1cc2ccccc2nc1SCc1ccccn1,0.6,.,48,42,0.5,20
CC1CC(C)CN(CC(C)(C)NS(=O)(=O)c2ccc(Cl)cc2)C1 (stereo not given),0.4,-3,76*,56*,0.2,-8
CN1CCN(c2oc(COc3ccc(-c4ccccc4)cc3)nc2C#N)CC1,0.8,12,55*,20,0.4,-10
CCOc1cc(CNc2ccc(Br)cc2)cc(Br)c1OCC(=O)NC(C)(C)C,0.1,-23,21,89*,0.8,8
COC(=O)COc1ccc(S(=O)(=O)N2CCc3ccccc3C2)cc1,2*,4,66*,-95,0.3,6
Cc1ccc(C)c(NC(=O)COC(=O)Cc2ccsc2)c1,.,0,.,.,.,.
C1=CC2CC1CC2CNCc1ccco1 (stereo not given),1.1,7,10,-7,0.9,13
Cn1c(SCc2cc(=O)[nH]c3ccccc23)nnc1-c1ccc(Br)cc1,0.8,16,51*,18,0.5,4
SMILES,CYP2C9 act,E-sel TNF inh,CYP2C19 inh,CYP2C9 inh,CYP2C19 act,F-actin modifier
CCNC(=O)COC(=O)c1ccc(S(=O)(=O)N2CCCCCC2)cc1,0.7,-19,5,34,1,39
Cn1c(=O)c2ncn(CC(=O)Nc3cccc(-c4nc5ccccc5s4)c3)c2n(C)c1=O,0.5,-52,22,50*,0.8,10
O=S(=O)(/N=C(/Nc1ccc(F)cc1F)c1ccc(Cl)cc1)c1ccccc1,1,42,-6,0,1.1,-6
O=C(COc1ccc(S(=O)(=O)NC2CCCCC2)cc1Cl)Nc1ccc2c(c1)OCO2,0.1,-5,50,87*,0.5,.
CCOCC(=O)Nc1nc2ccc(OCC)cc2s1,0.7,-8,52*,32,0.5,-12
CCc1cc(C(=O)NCCN(C)C)cs1,1.1,4,3,-6,1,-8
CCOC(=O)CC(=O)CSc1nc(C)cc(-c2cccnc2)c1C#N,0.3,-43,28,73*,0.7,0
CC1CN(C(=O)c2ccc3c(c2)OCO3)CC(C)O1 (stereo not given),1,46,4,-1,1,0
CCCCNc1oc(-c2ccc(OC)cc2)nc1S(=O)(=O)c1ccccc1,0.8,10,54*,18,0.5,23
Cc1nc(/C=[N+](\[O-])C(C)(C)/C=N/O)n(O)c1C,1.2,-22,-20,-22,1.2,-5
O=c1[nH]c(=O)n(CCc2ccc(F)cc2)c(O)c1C=NCc1ccc2c(c1)OCO2,1.1,-52,-2,-10,1,15
N#Cc1c(-c2ccccc2)c(-c2ccccc2)n(Cc2ccco2)c1NC(=O)c1cccs1,0.4,-26,50,64*,0.5,19
Cc1cc(C(F)(F)F)nn1CCCNC(=O)c1cnccn1,0.9,0,50*,8,0.5,.
CCN(CC)S(=O)(=O)c1ccc(N(C)Cc2cccnc2)nc1,0.3,4,81*,68*,0.2,1
Cc1cc(F)c(F)c(C(=O)N2CCOCC2)c1Cl,.,-18,.,.,.,6
Cc1ccc(Sc2ccc(NC(=O)CCl)cc2)c(C)c1,.,11,.,.,.,.
O=C(Cn1ncc2c(=O)oc3ccccc3c21)NCCCN1CCCC1=O,0.9,.,80*,11,0.2,-8
OC(CN1CCCCC1)Cn1c(C(F)(F)F)nc2ccccc21 (stereo not given),1.1,-16,-2,-12,1,.
CCOC(=O)c1c(NC(=O)OC)sc(C(=O)N(C)C)c1C,0.5,-20,24,54*,0.8,-14
CCN(CC)S(=O)(=O)c1ccc(N2CCOCC2)c(NC(=O)C(=O)c2c(-c3ccccc3)cc3ccccn23)c1,0.1,3,29,86*,0.7,-4
CCSc1ccccc1C(=O)N1CCN(c2ccccc2F)CC1,0.4,22,54*,58*,0.5,-15
Cc1nnc(NC(=O)c2sc3ccccc3c2Cl)s1,0.4,-11,19,55*,0.8,-34
O=C(NC(=S)N(CCCCO)C1CCCCC1)c1sc2ccccc2c1Cl,0.5,-48,36,54*,0.6,15
Cc1ccc(OCCOCCOc2cccc3cccnc23)c(Br)c1,.,-3,.,.,.,.
CCOc1cc(C(=S)N2CCCCC2)ccc1OCC(=O)NCc1ccccc1,0.2,.,58*,83*,0.4,-3
Cn1c(=O)c(-c2ccccc2)nc2ccccc21,.,27,.,.,.,3
